Source: PubChem BioAssay
KAT2A inh: qHTS Assay for Inhibitors of GCN5L2. Potency, µM (series often up to 58.9 µM), actives largely listed as inhibitors. hit rate 0.21% among 390,000. GCN5L2 HAT assay, ThioGlo1 CoA-SH fluorescence. AID 504327, 2011. Histone acetyltransferase KAT2A (Homo sapiens), Q92830
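Titration-based screen in which CoA formation is detected via maleimide probe ThioGlo1 (50uM) turning fluorescent on thiol reaction; substrates H3(1-25) 75uM and acetyl-CoA 70uM, GCN5L2 20nM, 20 min incubation at room temperature.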
GLS inhibitor: qHTS for Inhibitors of Glutaminase (GLS). Glutaminase kidney isoform, mitochondrial (Homo sapiens), O94925. GLS enzymatic activity, qHTS titration. Potency, µM (highest dose often 45.5 µM), actives largely listed as inhibitors. hit rate 0.21% among 410,000. AID 624170, 2012
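Compounds were pin-transferred onto hKGA, after which L-glutamine (1 mM solution) and a detection mix of glutamate oxidase, HRP and Amplex Red were added. Initial and 30 min RT fluorescence reads were collected.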
Sfp PPTase inh: qHTS Assay for Inhibitors of Bacillus subtilis Sfp phosphopantetheinyl transferase (PPTase). hit rate 3.5% among 310,000. 4'-phosphopantetheinyl transferase ffp (Bacillus subtilis), Q9F4F7. Biochemical Sfp PPTase activity, qHTS. AID 1490, 2009. Potency, µM, most hits filed as inhibitors;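 note: the enzyme is Sfp with the accession as filed and its product quenches rhodamine fluorescence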
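Buffer: 50 mM Hepes-Na pH 7.6, 10 mM MgCl2, 0.01% Nonidet P-40, 0.01% BSA. Enzyme 15 nM, pre-exposed to compound 15 min; substrates then added and fluorescence change tracked over 30 min.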
TrxR1 substrate: qHTS Assay for Substrates of Mammalian Selenoprotein Thioredoxin Reductase 1 (TrxR1): qHTS; purified TrxR1 substrate turnover, NADPH consumption readout; Potency, µM (titrated, usually from 114 µM); hit rate 0.01% among 390,000; note: nearly all actives have a fitted effect of over 50% in size
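Rat TrxR1, dispensed at 90 nM, was prereduced with 400 uM NADPH (final) for 5 min at ~22 deg C, then incubated with compound 15 min before 400 uM selenite. A first-read NADPH fluorescence drop versus no-compound background flagged substrates.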
rTrxR1 inhibitor: qHTS Assay for Inhibitors of Mammalian Selenoprotein Thioredoxin Reductase 1 (TrxR1): qHTS. Thioredoxin reductase 1, cytoplasmic (Rattus norvegicus), O89049. recombinant rTrxR1, NADPH fluorescence consumption, selenite substrate. Potency, µM (series often up to 114 µM), hits mostly inhibitors. hit rate 1% among 390,000; note: nearly all actives have a fitted effect of over 65% in size
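Rat TrxR1 (90 nM in the dispensed reagent) was pre-reduced with 400 uM NADPH for 5 min at room temperature, then incubated with compound for 15 min. After 400 uM selenite was added, NADPH fluorescence (Ex 340/Em 450 nm) was followed for 8 min.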
VDR inh: Inhibitors of the vitamin D receptor (VDR): qHTS; hit rate 0.93% among 400,000; VDR-SRC2-3 peptide fluorescence polarization, 2 h; Potency, µM, usual class: inhibitors; AID 504847, 2011
Target sequence (P11473 whole entry, looked up): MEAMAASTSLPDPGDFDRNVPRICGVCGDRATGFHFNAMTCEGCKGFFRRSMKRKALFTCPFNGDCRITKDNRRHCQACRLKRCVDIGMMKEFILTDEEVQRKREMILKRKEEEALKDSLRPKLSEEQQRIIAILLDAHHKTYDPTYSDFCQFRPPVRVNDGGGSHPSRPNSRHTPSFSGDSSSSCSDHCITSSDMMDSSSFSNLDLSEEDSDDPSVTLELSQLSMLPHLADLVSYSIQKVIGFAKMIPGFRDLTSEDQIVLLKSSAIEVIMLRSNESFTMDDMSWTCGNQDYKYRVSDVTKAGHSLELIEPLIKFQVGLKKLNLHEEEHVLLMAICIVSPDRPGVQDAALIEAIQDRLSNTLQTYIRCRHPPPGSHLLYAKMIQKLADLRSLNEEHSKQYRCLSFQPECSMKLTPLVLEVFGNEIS
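Fluorescence polarization assay measuring small-molecule disruption of VDR binding to the coregulator peptide SRC2-3. Compounds were pin-transferred (23 nl) into the reagent mix and incubated 2 h at room temperature before reading.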
Of the large screens only hits and unclear results are named; the others gave an inactive call. Compounds with a hit are over-represented: about 3.8% of the library has one in this group of screens. Calls come from the whole dose curve; as a rule, active = well fitted curve in the direction sought with a large enough effect; inconclusive = small, poorly fitted or top-dose-only effect, or another doubt; inactive = no such curve, though single readings can be large; an effect the other way counts as inactive or inconclusive.

COc1ccc(C(=S)N2CCN(c3cccc(Cl)c3)CC2)c(OC)c1	Sfp PPTase inh 17.8µM, VDR inh inconclusive
CCOC(=O)/C=C1\CN(Cc2ccc(OC)cc2)S(=O)(=O)c2ccc(C(F)(F)F)cc21	rTrxR1 inhibitor 25.1µM (no result: KAT2A inh, GLS inhibitor, Sfp PPTase inh, VDR inh)
O=c1[nH]c(N/N=C/c2ccccc2Br)nnc1-c1ccccc1	Sfp PPTase inh 50.1µM
COc1ccc(-c2cc3ccc(O)c(CN4CCCC4)c3oc2=O)cc1	KAT2A inh inconclusive (no result: Sfp PPTase inh)
CCOC(=O)C1CCCN(C(c2ccccn2)c2c(C)[nH]c3ccccc23)C1 (stereo not drawn)	Sfp PPTase inh 45µM
O=C(CSCc1c(Cl)cccc1Cl)NN=C1CCCC1	none
CC(=O)Nc1ccc2nc(CN3CCN(Cc4ccc(F)cc4)C(CCO)C3)ccc2c1 (stereo not drawn)	Sfp PPTase inh 79.4µM
CCOC(=O)c1[nH]c(=O)[nH]c1COC(=O)c1cc2ccccc2o1	rTrxR1 inhibitor 3.16µM
COc1ccc(CCC(C)Nc2ccccc2F)cc1 (stereo not drawn)	none
O=Cc1ccccc1-n1cccn1	none
Cc1ccc(NC(=O)CN2C(=O)S/C(=C\c3cccn3-c3cccc(C(=O)O)c3)C2=O)c(C)c1	GLS inhibitor inconclusive, Sfp PPTase inh 50µM
O=C(NC(=S)Nc1ccc(CN2CCCCC2)cc1)c1cccc(OCc2ccccc2)c1	Sfp PPTase inh 79µM
CC(=O)Oc1ccc(N(C(C)=O)S(=O)(=O)c2ccccc2)c2ccccc12	none (no result: KAT2A inh, Sfp PPTase inh, TrxR1 substrate, rTrxR1 inhibitor, VDR inh)
Cc1c(S(=O)(=O)c2ccccn2)c(N)n(Cc2cccc(Cl)c2)c1C	Sfp PPTase inh inconclusive, rTrxR1 inhibitor 20µM
Fc1cccc(/C=N/Nc2nncc3ccccc23)c1	VDR inh inconclusive
CCN(CC)S(=O)(=O)c1cccc(-c2nnc(SCC(=O)NC)n2N)c1	none
N#CCn1cnc2c(oc3ccccc32)c1=O	none
O=C(O)c1ccc2c(=O)n3c(nc2c1)/C(=C/c1ccc(C(F)(F)F)cc1)CC3	none
CN(C)S(=O)(=O)c1ccc(Cl)c(NC(=O)CN2CCC(Cc3ccccc3)CC2)c1	none
CSc1ccc(C2NC(=O)c3c(sc4c3CCN(C)C4)N2)cc1 (stereo not drawn)	GLS inhibitor inconclusive, Sfp PPTase inh inconclusive
COc1cc(C(=O)NC(=S)Nc2ccc([N+](=O)[O-])cc2C)cc(OC)c1OC	Sfp PPTase inh inconclusive, rTrxR1 inhibitor inconclusive
Cc1cccc(OCCOCCSc2ncccn2)c1	none
c1ccc2c(c1)SCc1nnc(-c3ccncc3)n1-2	none
COC(=O)NC1c2ccccc2Oc2ccc(C)cc21 (stereo not drawn)	none
CCC(C)N(C(=O)COc1ccccc1C(=O)NCc1ccccc1)C1CCS(=O)(=O)C1 (stereo not drawn)	none
O=C(O)C1C2CCC(CC2)C1C(=O)N1CCN(Cc2ccc(F)cc2)CC1 (stereo not drawn)	Sfp PPTase inh 35.5µM
CC(NC(=O)/C=C/c1ccco1)c1nc2ccccc2n1Cc1ccccc1F (stereo not drawn)	Sfp PPTase inh inconclusive, rTrxR1 inhibitor 50.1µM
Cc1csc(N/N=C/c2ccc(O)c([N+](=O)[O-])c2)n1	Sfp PPTase inh 32µM, rTrxR1 inhibitor 28µM
C=CCn1c(SCC(=O)Nc2sccc2C(N)=O)nc2ccc(Cl)cc2c1=O	Sfp PPTase inh 44.7µM
CCOC(=O)c1c(C)n(-c2ccc(C)cc2)c2ccc(OCC(O)CNCC3CCCO3)cc12 (stereo not drawn)	Sfp PPTase inh 45µM
Cc1cc(=O)n2c(C(=O)Nc3ccc(C(=O)OC(C)C)cc3)c(C(=O)Nc3ccccc3)sc2n1	rTrxR1 inhibitor 50.1µM
CNC(=O)c1[nH]cnc1C(=O)Nc1ccccc1	none (no result: Sfp PPTase inh)
